# Screening data: PubChem BioAssay, Corson Lab, School of Medicine, Indiana University
# The sample as a whole holds a higher share of hits than the screen did.
# FECH inh: inhibitors of human ferrochelatase, primary screen, biochemical, purified FECH, Ni-mesoporphyrin absorbance; Ferrochelatase, mitochondrial (Homo sapiens), P22830; Ni-mesoporphyrin absorbance 550 nm; calls only at 10 µM (by protocol); 3.3% of 20,000 active;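 active means enzyme reaction rate more than 3 SD below the solvent-only control wells on the same plate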;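 further: lower slope than DMSO wells means FECH inhibition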
# Target sequence (P22830 whole entry, looked up): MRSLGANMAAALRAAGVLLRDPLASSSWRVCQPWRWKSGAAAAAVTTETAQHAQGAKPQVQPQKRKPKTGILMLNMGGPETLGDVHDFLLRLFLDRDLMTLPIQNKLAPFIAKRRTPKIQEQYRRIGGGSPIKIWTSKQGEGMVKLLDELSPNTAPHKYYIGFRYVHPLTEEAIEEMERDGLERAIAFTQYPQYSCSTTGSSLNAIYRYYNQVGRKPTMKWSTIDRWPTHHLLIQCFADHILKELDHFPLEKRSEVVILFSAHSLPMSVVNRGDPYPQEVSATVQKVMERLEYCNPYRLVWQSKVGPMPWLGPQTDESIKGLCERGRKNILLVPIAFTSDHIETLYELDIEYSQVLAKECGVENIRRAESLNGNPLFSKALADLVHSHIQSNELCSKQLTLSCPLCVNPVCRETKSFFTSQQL
# The depositor's hits bear a star; i = inactive; + = active, no number.
SMILES,FECH inh
Cc1cccc(Cn2c(CNS(=O)(=O)c3ccc(F)cc3)nc3cccnc32)c1,i
CCCc1c(C)nc2ncnn2c1Sc1ccc(NC(=O)c2ccc(C)cc2)cc1,i
COc1ccccc1CNC(=O)c1nc[nH]c1C(=O)NCc1ccccc1OC,+
CC(NC(=O)CCN1CCCCCCC1)c1nc(-c2ccccn2)no1 (stereo not drawn),i
CCN1CCN(C(=O)CN2c3ccc(Br)cc3-c3ccccc3S2(=O)=O)CC1,i
c1cc(C2CN(c3nccc4occc34)C2)ccn1,i
Cc1nc2nc(-c3ccccc3)nn2c(Sc2ccccc2NC(=O)c2c(F)cccc2F)c1C,i
Cc1n[nH]c(C)c1CCCN(C)c1nc(N(C)C)nc2c1CCNC2,i
COc1cc(NC(=O)N2CCC(n3cnc4cccnc43)CC2)cc(OC)c1OC,i
Cc1ccc(S(=O)(=O)NCc2nc3cccnc3n2Cc2ccc(F)cc2)cc1Cl,i
O=C(NCCc1ccco1)c1csc(-c2cccs2)n1,i
CCCc1c(C)nc2ncnn2c1Sc1ccc(NC(=O)c2ccccc2OC)cc1,i
CCCn1cnc2nc(CSc3ccccc3NC(=O)c3ccccc3)cc(=O)n21,i
CCN1C(SCC(=O)N2CCCC2)=NS(=O)(=O)c2ccccc21,+
CCc1cc(Sc2ccccc2NC(=O)Cc2cccc(OC)c2)n2nc(C)nc2n1,i
NS(=O)(=O)c1ccc(NC(=O)CSc2nc3c(c(=O)[nH]2)CCC3)cc1,i
CCN1C(SCC(=O)Nc2cccc(C(F)(F)F)c2)=NS(=O)(=O)c2ccccc21,+
Cc1cccc(CN2CC(=O)N(Cc3ccc(Cl)cc3)c3ccccc3S2(=O)=O)c1,i
COCc1noc(-c2ccc(-c3ccc(C(C)N4CCOCC4)cc3)nc2)n1 (stereo not drawn),i
Cc1nc2nc(-c3ccccc3)nn2c(Sc2ccccc2NC(=O)COc2ccc(Cl)cc2)c1C,+
COc1ccccc1CNC(=O)c1[nH]cnc1C(=O)NCc1ccc(C)o1,+
NS(=O)(=O)c1ccc(NC(=O)c2ccc(-c3nc(-c4ccccc4)no3)cc2)cc1,i
O=C(CN1CCCN(Cc2ccccc2Cl)S1(=O)=O)Nc1cccc(Br)c1,i
Cc1ccc(CN2CCN(CC(=O)Nc3cc(C)cc(C)c3)S2(=O)=O)cc1,i
Cn1nc(C(=O)NCc2ccccc2)c2c1CCN(C(=O)c1ccccc1)C2,i
SMILES,FECH inh
CN(Cc1cn[nH]c1-c1ccc(F)cc1)CC1CC(=O)N(C2CCCC2)C1 (stereo not drawn),i
O=C(Nc1ccc(F)cc1)C(=O)N1CC[C@H]2CC[C@@H](C1)N2,i
O=C(O)[C@H]1C[C@@H](C(=O)NC2CC2)CN(Cc2cn[nH]c2C2CCCCC2)C1,i
COc1ccc2nc(Cn3cnc4ccc(F)cc4c3=O)[nH]c2c1,i
CCc1cc(NCc2ccccc2F)n2nc(-c3cccnc3)nc2n1,i
COc1ccccc1CNc1nc2nc(CN3CCN(c4ccccc4)CC3)cc(=O)n2[nH]1,i
Cn1nc(C(=O)NCc2ccccc2)c2c1CCN(C(=O)C1CCC1)C2,+
COc1cc(NC(=O)CNCCN2CCOC2=O)ccc1Cl,i
CC(C)c1cc(Nc2cccc(C(F)(F)F)c2)n2nc(-c3cccnc3)nc2n1,i
Cc1cccc(NC(=O)N2CCC(n3c(C)nc4cccnc43)CC2)c1C,i
COC(=O)[C@@H]1C[C@H](NC(=O)c2cnc(Nc3ccccc3)nc2)CN1C,i
COCc1nc2cccnc2n1C1CCN(S(=O)(=O)c2cc(C)ccc2C)CC1,i
COc1ccc(CNC(=O)CN2CCCN(Cc3ccccc3Cl)S2(=O)=O)cc1,i
O=C(CCCc1nc(-c2cccnc2)no1)Nc1cnc2n1CCCC2,i
O=C(Nc1nc2n(n1)C(c1ccccc1Cl)C=C(c1ccc(Cl)cc1)N2)c1ccc(F)cc1 (stereo not drawn),i
CCOC(=O)c1ccccc1NC(=O)NCCn1c(-c2ccncc2)nc2cccnc21,+
CN1CC(=O)N(CC(=O)Nc2ccccc2)c2ccccc2C1=O,i
O=C(CN1c2ccc(Br)cc2-c2ccccc2S1(=O)=O)NCc1cccnc1,+
Cc1ccc(C2=CC(c3ccc(Cl)cc3)n3nc(NC(=O)CC(C)C)nc3N2)cc1 (stereo not drawn),+
CCC(=O)Nc1ccccc1Sc1c(C)c(C)nc2nc(-c3ccccc3)nn12,+
Cc1ccccc1C(=O)N1CCc2c(c(C(=O)NCc3ccccc3)nn2C)C1,i
CCc1noc(CN(CC)C(=O)c2ccccc2N2CCCC2)n1,i
COc1ccccc1NC(=O)CN1CCCN(Cc2cccc(C)c2)S1(=O)=O,+
